# From the supplement of paper PMC3334620
# Whole data set: some 33,000 sequences, median “E-score (-0.5 to 0.5)” near -0.016, cut for the highest 2% near 0.3. The full list was thinned out, with the highest values kept by preference.
# Molecular target: T1, Yer184c (UniProt P39961)
# T1 sequence: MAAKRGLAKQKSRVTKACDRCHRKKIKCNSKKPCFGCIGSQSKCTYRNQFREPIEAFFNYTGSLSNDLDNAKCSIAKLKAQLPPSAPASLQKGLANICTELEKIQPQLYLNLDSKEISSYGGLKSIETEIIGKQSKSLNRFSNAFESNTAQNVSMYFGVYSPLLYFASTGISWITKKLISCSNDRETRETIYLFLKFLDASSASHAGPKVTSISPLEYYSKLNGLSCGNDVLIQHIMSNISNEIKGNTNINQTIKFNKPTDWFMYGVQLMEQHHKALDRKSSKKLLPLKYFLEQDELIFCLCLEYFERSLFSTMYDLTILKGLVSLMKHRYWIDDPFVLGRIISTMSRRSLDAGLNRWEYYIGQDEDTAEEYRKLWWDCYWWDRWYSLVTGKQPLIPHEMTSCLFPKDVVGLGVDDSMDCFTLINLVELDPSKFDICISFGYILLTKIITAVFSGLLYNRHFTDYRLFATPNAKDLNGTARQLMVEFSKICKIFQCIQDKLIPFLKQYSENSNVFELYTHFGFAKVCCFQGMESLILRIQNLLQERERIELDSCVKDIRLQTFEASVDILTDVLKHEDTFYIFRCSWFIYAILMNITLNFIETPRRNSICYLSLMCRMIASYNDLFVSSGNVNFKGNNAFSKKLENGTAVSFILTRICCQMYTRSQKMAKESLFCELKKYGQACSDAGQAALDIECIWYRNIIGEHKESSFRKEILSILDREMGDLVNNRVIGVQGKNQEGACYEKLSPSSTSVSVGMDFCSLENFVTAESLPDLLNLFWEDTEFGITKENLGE
# Assay: PBM E-score (8-mer binding enrichment) (E-score (-0.5 to 0.5)); higher = stronger / more preferred TF binding
# Details: protein concentration: 100 nM; construct: GST-full length
# Procedure: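 Universal 'all 10-mer' protein binding microarrays (Agilent AMADID 015681) probed with GST-tagged S. cerevisiae TFs (full-length or DBD) made by in vitro transcription/translation (PURExpress), about 100-200 nM. Bound TF was detected with fluorescent anti-GST. Each ungapped 8-mer (which stands for itself and its reverse complement) is scored by the PBM enrichment score (E-score), a modified Wilcoxon-Mann-Whitney statistic from -0.5 to +0.5, computed with the Universal PBM Analysis Suite. Scale: above 0.35 generally sequence-specific binding.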
row,Sequence,PBM E-score
1,CTAAACGC,0.0164
2,GATTCGCA,0.131
3,GCCGGAAC,0.403
4,AACACCGG,0.37
5,CCTAAGTA,0.106
6,CTGCGGGA,-0.0974
7,CTTGGTGA,-0.0525
8,ACTAGTGA,-0.172
9,ATCTCCGG,0.435
10,CAACCGCG,0.306
11,AGCCGGCG,0.372
12,CCTTCTAG,-0.237
13,CTCGCTTC,-0.0232
14,AAATATGA,0.0794
15,GAGCCCGA,0.0143
16,GTTTAAAA,0.162
17,ATACCCGA,0.111
18,AGGACCTG,-0.174
19,TCGAGAAA,0.0245
20,ATAGAATC,0.128
21,AGAGGCGC,-0.119
22,CGGGCCCA,0.0473
23,ACCGGGAA,0.28
24,ATTCGGAA,0.353
25,CGCTTAAG,-0.133

row,Sequence,PBM E-score
1,ATGTAGAA,-0.0706
2,CCCCCTTA,-0.348
3,CGGGCCGA,0.308
4,CCGAAAGG,0.166
5,AGAAAGCG,-0.0479
6,CCGGAAGC,0.329
7,AGCATATG,-0.242
8,GTCGGCGA,0.134
9,AACATCGA,0.0284
10,GATCTGGA,-0.0474
11,CCTGAAAC,0.15
12,GGACGCCC,-0.106
13,CGGAACGA,0.306
14,CAAGCGTC,-0.0502
15,AGCCGGGG,0.0566
16,GCCAAAAA,0.234
17,AATTAAAA,0.202
18,AAGGCCGT,0.156
19,AGTAGCTC,-0.00154
20,GGATATTA,0.132
21,ACGCCAAT,-0.0124
22,ACGTCAAG,-0.124
23,GCCGGGGA,0.0977
24,CGGGAAGA,0.315
25,GGGATAGA,-0.186

row,Sequence,PBM E-score
1,ATATAAAA,0.278
2,CCGAACAA,0.322
3,GTTCCAAA,0.158
4,AGAGACCG,-0.00169
5,ACGCGGCC,-0.0466
6,CTATAACA,-0.0394
7,AACTGCTC,-0.0494
8,AGATCATC,0.0775
9,CGCCCGGA,0.264
10,TGTATAAA,0.0524
11,AGCCGAAA,0.364
12,ATGCCGCA,0.124
13,CCGGCTTA,0.33
14,GATTCCCA,-0.0287
15,ACGCCGCG,0.0694
16,AATCTTAG,0.124
17,AAGGGCGA,-0.211
18,GGGCGATA,-0.222
19,CTCTCGGC,0.238
20,CTGGGTTA,-0.115
21,ATTGTCCG,0.345
22,ACGGGCTG,-0.045
23,CGGACCGC,0.104
24,GACAGAGC,-0.128
25,ACGTCGCT,-0.239

row,Sequence,PBM E-score
1,AGTCGGAA,0.245
2,CCTCGGAC,0.17
3,ACGCGGCG,0.113
4,CCGCGGAA,0.416
5,CCATACCA,-0.145
6,AAATTATT,0.212
7,CATGAGGG,-0.212
8,AGTTCCAC,-0.00257
9,ATTCTCGA,0.0246
10,GAGTTGAC,-0.0176
11,GACCGGCA,0.173
12,GCGAGAAA,-0.0014
13,CCGGCTCC,0.293
14,AGTTTTAA,0.159
15,GTCTCGCA,-0.0807
16,GAGTATGC,-0.00892
17,GCTTTCGA,-0.0696
18,AGTCCGAA,0.343
19,CCCGGACG,-0.0945
20,CAGCCCTA,-0.0337
21,AATGGTTA,-0.0173
22,CGAACCGA,0.328
23,TAGCCGAA,0.276
24,GCCGTAGC,0.045
25,CCAATCGC,-0.072

row,Sequence,PBM E-score
1,AGCCGCGG,0.419
2,GCAGGAAA,-0.0351
3,AGCTGAGG,-0.11
4,ATCTTTTC,0.0824
5,GAAGCCGA,0.287
6,AACGGGAA,0.25
7,CGGCTCAC,0.183
8,GATTCGGC,0.364
9,GTGCCGGA,0.305
10,AAATATAG,0.189
11,CAAAATTA,0.212
12,ATTTTCCA,0.178
13,ACATACTC,0.0395
14,CACTGTCC,0.0762
15,CCTCCGGA,0.337
16,ACGGAAAT,0.39
17,TAAAATTA,0.341
18,ATTCCGGG,0.356
19,AACCGGGA,0.188
20,GGGTCAAA,0.0026
21,CTGAATAA,0.134
22,ATACTCGA,-0.0376
23,ATTCTGCC,0.201
24,ATTTCTCA,0.099
25,CCATAGAC,-0.204

row,Sequence,PBM E-score
1,GCCGATTA,0.274
2,GACAAAAA,0.333
3,CCCGGAAA,0.396
4,AGCATTTA,0.0356
5,AACAATAA,0.255
6,ATTTGCCC,0.0315
7,GATAATTA,0.318
8,AGCCGGTG,0.225
9,CCGCCGCC,0.0576
10,ACGAATAG,-0.0621
11,AGAGATAC,-0.0106
12,CGGCGATC,0.312
13,ACCCGGAA,0.346
14,GCGGATCA,0.105
15,CCCGAGCC,0.155
16,AAAGCCGG,0.351
17,AATTATCA,0.221
18,TGGGCTAA,-0.147
19,AAGCCGTC,0.187
20,AACCGGAC,0.212
21,AAGCCAAA,0.0744
22,ATATGAAT,0.156
23,AGATTAGG,-0.068
24,CCATAGCG,-0.124
25,AACATCCC,0.141

row,Sequence,PBM E-score
1,GTCCCACA,0.00972
2,ACAACCCG,0.0761
3,CCTTCGGC,0.219
4,GCACGGAA,0.159
5,ATATTTAC,0.202
6,AATATGCA,-0.0575
7,CGCCGAGC,0.344
8,ACAGGCCC,-0.349
9,GGGAACAA,0.158
10,CGGAGTAA,0.313
11,CTCGGATA,0.305
12,GCGGCTAA,0.186
13,TTCGGCAA,0.336
14,TATTCCCA,0.0619
15,AAATCGGG,0.0884
16,AGTTTCCA,0.111
17,ACGGAAAA,0.309
18,AACGCCTG,-0.104
19,ACGGACCA,0.327
20,GGAACCGA,0.248
21,CGGAATCA,0.306
22,ACCCGGCC,0.255
23,CCCCGAGC,-0.0347
24,ACGGCCAA,0.192
25,AAGCCGGT,0.258

row,Sequence,PBM E-score
1,GTTCCGCA,0.268
2,TGCAAGCA,-0.0504
3,AGATGGCG,0.0474
4,AATCCGCT,-0.0489
5,CCTGCGAG,0.00158
6,CACTCGGC,0.331
7,AACGGATA,0.374
8,GGGCATGA,-0.275
9,ATGAAGGC,-0.0969
10,ATTTTAGA,0.0124
11,CCCGAGGA,0.0175
12,CCGGCCTA,0.28
13,CCGCGGTA,0.345
14,CCGAGCAG,0.17
15,TCCCGAGA,0.305
16,AACCGGAG,0.358
17,CTAAAGGC,-0.0965
18,ATCAATGA,0.2
19,TTATTAAA,0.233
20,AAGAAATG,0.227
21,GCCGGACC,0.214
22,CCCGGCGC,0.216
23,GGGTAGAA,-0.0545
24,TGGCTCAA,-0.0833
25,ACGGAAGC,0.274

row,Sequence,PBM E-score
1,GCGCGGCC,0.177
2,CTGGAATC,-0.192
3,CTCGGATC,0.241
4,ACCGGCAG,0.0457
5,ACGAAAGC,0.0461
6,ATAATTAG,0.203
7,AACGGAGT,0.312
8,GGTTCGGA,0.281
9,GTCGGAGA,0.158
10,AATCGGCT,0.349
11,TCGGATCA,0.31
12,AGCTACCA,-0.173
13,GCCTTACA,-0.205
14,CCGAATGA,0.321
15,GTGCAGAA,0.0359
16,CGTCCCCA,-0.276
17,CGCGGATC,0.13
18,CGAACACC,0.0223
19,CTTGGTCC,0.0693
20,AGTCCCCC,-0.483
21,CAATAGAG,-0.242
22,CCGGCAAG,0.331
23,GGCCGGCA,0.415
24,CGGAACTA,0.414
25,GCGAACAA,0.246
